This is an account of results in PubChem BioAssay (NCI).

Test systems include NCI-H23 lung; NCI-H322M lung; HOP-62 NSCLC; NCI-H460 lung; HOP-92 NSCLC; NCI-H522 lung; A549/ATCC NSCLC; 786-0 renal; COLO 205 colon; DU-145 prostate; K-562 leukemia; MALME-3M melanoma; MDA-MB-231 breast; RXF 393 renal; SF-268 CNS; SF-295 CNS; SF-539 CNS; UACC-257 melanoma; HCT-15 colon.
Holding throughout (assay): NCI-60 one-dose screen, 48 h (100 = growth as untreated, 0 = no growth, -100 = all killed)
The test system of another assay is M14 melanoma. The conditions noted are these: 10 µM.

The panel holds about 83,000 compounds, 20% with a hit somewhere; the sample as a whole holds those more often.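 Interpretation: 100, growth as untreated; towards 0, rising growth inhibition; 0, no net growth; 0 to -100, cell death. Compounds scoring below 10 were considered active.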 Values without a mark were called inactive. Calls of active or inactive are those of the source. Starred links: 1 amine or outer side, 2 acyl side, 3 side chain; linkers in the order of their positions; H or OH if unused. Positions of bridges follow the written chain, without caps; N, C: chain ends. Non-standard residues stand in square brackets, D forms with d. Residues, ends and D or L forms follow the SMILES beside them. Chains are numbered I, II in the order given. Actinocin(9to1) = Cc1c2oc3c(C)ccc(C(=O)[*:1])c3nc-2c(C(=O)[*:2])c(N)c1=O; aThr = C[C@H](O)[C@H](N)C(=O)O; NMeV = CN[C@H](C(=O)O)C(C)C; Sar = CNCC(=O)O

Regarding `Cc1c2oc3c(C)ccc(C(=O)N[C@@H]4C(=O)N[C@H](C(C)C)C(=O)N5CCC[C@H]5C(=O)N(C)CC(=O)N(C)[C@@H](C(C)C)C(=O)O[C@H]4C)c3nc-2c(C(=O)N[C@@H]2C(=O)N[C@H](C(C)C)C(=O)N3CCC[C@H]3C(=O)N(C)CC(=O)N(C)[C@@H](C(C)C)C(=O)O[C@H]2C)c(N)c1=O` (I: [aThr][dV]P[Sar][NMeV] / II: [aThr][dV]P[Sar][NMeV]; ester I:1-I:C, II:1-II:C; linker I:N-II:N via Actinocin(9to1)), the growth in the assay on NCI-H23 lung (0.0025 µM) is 53.2%; in the assay on NCI-H23 lung (10 µM), -50.9% (active); with NCI-H322M lung (0.0025 µM), 64.7%; in the assay with NCI-H322M lung (10 µM) it was 7.68% (active); with HOP-62 NSCLC (0.0025 µM) it was 41.2%; in the assay with HOP-62 NSCLC (10 µM), -16.9% (active). Also, the growth with NCI-H460 lung (0.0025 µM) was 16.7%; in the assay on NCI-H460 lung (10 µM) it was -22.4% (active); in the assay with HOP-92 NSCLC (0.0025 µM) it was 50.7%; in the assay with HOP-92 NSCLC (10 µM), -16.3% (active); in the assay with NCI-H522 lung (0.0025 µM) it was 33.9%; in the assay with NCI-H522 lung (10 µM), -38.4% (active). Also, the growth in the assay on A549/ATCC NSCLC (0.0025 µM) is 36.8%; in the assay on A549/ATCC NSCLC (10 µM), -38.9% (active); in the assay with 786-0 renal (0.0025 µM), 41.8%; with 786-0 renal (10 µM) it was -3.24% (active); in the assay with COLO 205 colon (0.0025 µM), 44.2%; with COLO 205 colon (10 µM), -56.7% (active). Besides, the growth is 41.6% in the assay on DU-145 prostate (0.0025 µM); -30.5% (active) in the assay with DU-145 prostate (10 µM); 18.8% with K-562 leukemia (0.0025 µM); 0.49% (active) in the assay with K-562 leukemia (10 µM); 66.3% in the assay on MALME-3M melanoma (0.0025 µM); -61.4% (active) with MALME-3M melanoma (10 µM). Moreover, the growth is 64.2% with MDA-MB-231 breast (0.0025 µM); -2.13% (active) in the assay with MDA-MB-231 breast (10 µM); 31.1% in the assay with RXF 393 renal (0.0025 µM); -45.9% (active) in the assay on RXF 393 renal (10 µM); 46.1% in the assay on SF-268 CNS (0.0025 µM); -9.34% (active) in the assay with SF-268 CNS (10 µM). Moreover, the growth in the assay on SF-295 CNS (0.0025 µM) was 62.4%; with SF-295 CNS (10 µM) it was -8.12% (active); with SF-539 CNS (0.0025 µM), 25.5%; in the assay on SF-539 CNS (10 µM), -54.7% (active); in the assay on UACC-257 melanoma (0.0025 µM) it was 30.6%; with UACC-257 melanoma (10 µM), -29.8% (active). Besides, the growth was 74.4% in the assay with HCT-15 colon (0.0025 µM) and 2.4% (active) in the assay on HCT-15 colon (10 µM).

`COc1cc(C(C)(C)C)cc(OC)c1C(O)(c1c(OC)cc(C(C)(C)C)cc1OC)c1c(OC)cc(C(C)(C)C)cc1OC`: the growth with NCI-H23 lung (10 µM) was -51.2% (active); in the assay on NCI-H322M lung (10 µM) it was -68.6% (active); in the assay with HOP-62 NSCLC (10 µM) it was -95.3% (active); in the assay on NCI-H460 lung (10 µM) it was -82.1% (active); in the assay with HOP-92 NSCLC (10 µM) it was -66.2% (active); in the assay with NCI-H522 lung (10 µM), -56.4% (active). In addition, the growth in the assay with A549/ATCC NSCLC (10 µM) is -54.4% (active); in the assay with 786-0 renal (10 µM), -96.6% (active); in the assay on COLO 205 colon (10 µM), -89.2% (active); in the assay with DU-145 prostate (10 µM), -100% (active); in the assay with K-562 leukemia (10 µM) it was -89.4% (active); with MALME-3M melanoma (10 µM) it was -80.8% (active). Besides, the growth in the assay on MDA-MB-231 breast (10 µM) was -85.2% (active); in the assay with RXF 393 renal (10 µM) it was -27.4% (active); in the assay with SF-268 CNS (10 µM) it was -77% (active); in the assay on SF-295 CNS (10 µM), -78.9% (active); with UACC-257 melanoma (10 µM) it was -46.1% (active); in the assay with M14 melanoma it was -94.6% (active). The growth in the assay on HCT-15 colon (10 µM) is -85.8% (active).

Take `CCCCCCCCCCCCCCCCCN`: the growth is 106% in the assay with NCI-H23 lung (10 µM); 110% with NCI-H322M lung (10 µM); 87.7% in the assay with HOP-62 NSCLC (10 µM); 102% in the assay with NCI-H460 lung (10 µM); 67% in the assay on HOP-92 NSCLC (10 µM); 101% in the assay on NCI-H522 lung (10 µM). The growth with A549/ATCC NSCLC (10 µM) was 105%; in the assay on 786-0 renal (10 µM), 105%; in the assay with COLO 205 colon (10 µM), 99.8%; in the assay on DU-145 prostate (10 µM), 114%; in the assay with K-562 leukemia (10 µM) it was 103%; in the assay on MALME-3M melanoma (10 µM), 98%. Moreover, the growth in the assay with MDA-MB-231 breast (10 µM) is 93%; with RXF 393 renal (10 µM), 98.7%; in the assay with SF-268 CNS (10 µM), 113%; with SF-295 CNS (10 µM), 99.1%; in the assay with SF-539 CNS (10 µM) it was 94.2%; with UACC-257 melanoma (10 µM), 99.2%. The growth in the assay on M14 melanoma and with HCT-15 colon (10 µM) was 104% each time.

Regarding `Cc1cnc(/C=N\NC(N)=S)c2cccc(N)c12`, the growth with NCI-H23 lung (10 µM) was 7.29% (active); with NCI-H322M lung (10 µM), -21.9% (active); in the assay on HOP-62 NSCLC (10 µM), 11.3%; in the assay on NCI-H460 lung (10 µM), 1.79% (active); in the assay with NCI-H522 lung (10 µM) it was -1.74% (active); in the assay on A549/ATCC NSCLC (10 µM), 11.6%. For the same molecule, the growth with 786-0 renal (10 µM) was 6.81% (active); with COLO 205 colon (10 µM) it was 15.1%; in the assay with DU-145 prostate (10 µM), -15.6% (active); in the assay on K-562 leukemia (10 µM), 30.6%; with MDA-MB-231 breast (10 µM), 34.2%; with SF-268 CNS (10 µM), 2.26% (active). The growth is -29.9% (active) in the assay on SF-295 CNS (10 µM); -47.9% (active) in the assay on SF-539 CNS (10 µM); -30.6% (active) with UACC-257 melanoma (10 µM); -24.7% (active) with M14 melanoma; 24.9% in the assay with HCT-15 colon (10 µM).

For the molecule `CN(C)CCC(=O)c1c[nH]c2ccccc12`, the growth was 110% in the assay with NCI-H23 lung (10 µM); 94% in the assay with NCI-H322M lung (10 µM); 94.4% in the assay on HOP-62 NSCLC (10 µM); 113% with NCI-H460 lung (10 µM); 91.8% in the assay on NCI-H522 lung (10 µM); 110% in the assay on A549/ATCC NSCLC (10 µM). For the same molecule, the growth with 786-0 renal (10 µM) was 98.8%; in the assay with COLO 205 colon (10 µM) it was 111%; in the assay on DU-145 prostate (10 µM), 111%; in the assay with MALME-3M melanoma (10 µM) it was 105%; with MDA-MB-231 breast (10 µM), 115%; with RXF 393 renal (10 µM), 126%. In addition, the growth with SF-268 CNS (10 µM) was 115%; in the assay on SF-295 CNS (10 µM), 99.7%; in the assay with SF-539 CNS (10 µM), 103%; with UACC-257 melanoma (10 µM), 115%; in the assay on M14 melanoma, 101%; in the assay on HCT-15 colon (10 µM), 110%.

For `S=c1[nH]nc(Cc2ccccc2)c(=S)[nH]1`, the growth in the assay on NCI-H23 lung (10 µM) is 92.5%; in the assay on NCI-H322M lung (10 µM), 97.7%; with HOP-62 NSCLC (10 µM) it was 97.7%; with NCI-H460 lung (10 µM) it was 104%; with HOP-92 NSCLC (10 µM), 100%; in the assay with NCI-H522 lung (10 µM), 88%. The growth is 94.7% with A549/ATCC NSCLC (10 µM); 106% with 786-0 renal (10 µM); 106% in the assay with COLO 205 colon (10 µM); 100% with DU-145 prostate (10 µM); 94.6% in the assay with K-562 leukemia (10 µM); 98.3% in the assay on MALME-3M melanoma (10 µM). In addition, the growth in the assay on MDA-MB-231 breast (10 µM) was 113%; with RXF 393 renal (10 µM), 103%; in the assay with SF-268 CNS (10 µM) it was 90.3%; with SF-295 CNS (10 µM), 99.8%; in the assay on SF-539 CNS (10 µM) it was 102%; with UACC-257 melanoma (10 µM), 102%. The values for the growth with M14 melanoma and in the assay with HCT-15 colon (10 µM) were 101% and 102%, respectively.
